Compound activity as filed in PubChem BioAssay.
The list is not random: actives were taken first. Their share in the collection is about 1.8%.
aDG glyco up: increases alpha dystroglycan glycosylation; Pro5-aDG cells, alpha-DG glycosylation AlphaScreen (IIH6); 0% Pro5, 100% B10-LARGE cell signal; activation, % at 10 µM; actives 0.22% (n = 360,000); AID 624168;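 active = activation of at least 8% versus controls, or a plate z-score of at least 8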;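 note: Pro5 are CHO cells carrying HIG-tagged alpha-DG that lacks glycosylation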
AI-2 QS mod: modulates the Vibrio harveyi AI-2 quorum sensing system; actives 0.4% (n = 300,000); activity change, % at 7.5 µM; AID 2094; Vibrio harveyi JMH597 AI-2 luminescence/OD600 ratio, 9 h; active compounds read low; strain lacks LuxN and CqsS sensors; 0 = neutral-control median; in the data active = activity change below about -75%, passing the limit was not always enough; inconclusive = no clear call, values can overlap the other calls;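 note: luminescence divided by OD600 gain over 9 h not by final OD600 alone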
ARNT-TACC3 inh: disruptors of human ARNT/TACC3 interaction. Q9Y6A5. AlphaScreen His-ARNT PAS-B/GST-TACC3 binding, luminescence; TACC3 fragment carries E629A point mutation. inhibition, % at 9.99 µM. actives 0.66% (n = 390,000). AID 623870;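 active = mean inhibition of replicates at least 50% and at least half of replicates each reaching 50%; inconclusive = half or more replicates reach 50% but mean below 50%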
Mot1-301 SUMO: SUMOylation pathway inhibition by Mot1-301 growth rescue | growth rescue, % at 18.8 µM | actives 1% (n = 320,000) | S. cerevisiae Mot1-301 growth rescue, ATP luminescence, 38.5C; percent above DMSO median, 100 means doubled;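 active = every valid replicate shows activation above 250% relative to neutral control wells; inactive = the rest, any valid replicate at or below 250%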
Bfl-1 A1 inh: inhibitors of the anti-apoptotic protein A1, read as caspase activation; caspase activation, % (concentration not given with the values); MEF A1-2A-BIM cells, Caspase-Glo 3/7 luminescence, 3 h; percent of clofoctol response, vehicle zero; actives 0.066% (n = 330,000);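 active = over half of replicate activation scores above 10%, or exactly half above 10 with the replicate mean above 10; inconclusive = replicate mean below 10 yet half the replicates above 10; inactive = over half of replicates below 10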
Yeast Mot1 SUMO: yeast SUMO pathway inhibition in dose response; shares compounds with Mot1-301 SUMO; S. cerevisiae Mot1-301 galactose growth, ATP luminescence, 24 h; -100 = growth of slx-deleted rescue strain; growth activity, percent, % at 42 µM; 2,300 tested, under 10 active; AID 493004;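 active = Signal drops as the depositor expects, and the fitted half-maximal dose is no more than ten times the top valid tested dose; inconclusive = Poor fit, or a flat curve whose signal drops by 30% to 70%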;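 note: more negative values mean stronger growth rescue toward the control strain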
Numbers stand for hits; n = inactive; u = inconclusive; x = no result shown; + = active, no number.

SMILES	aDG glyco up	AI-2 QS mod	ARNT-TACC3 inh	Mot1-301 SUMO	Bfl-1 A1 inh	Yeast Mot1 SUMO
O=[N+]([O-])c1ccc(O)c(CNCc2ccccc2)c1	n	x	n	x	x	x
O=C(c1ccc(N2CCN(C(=O)c3cccc(F)c3)CC2)cc1)c1cccc(F)c1	n	n	n	n	n	x
COc1ccc(C(=O)Nc2sc(C)c(-c3ccccc3)c2C#N)cc1OC	n	n	n	n	n	x
Cn1c(=O)c2c(ncn2CC(=O)N2CCCCCC2)n(C)c1=O	n	n	n	+	n	n
COc1ccccc1-c1sc2ccccc2c1-c1ccc(OCCN2CCOCC2)cc1	n	x	n	x	x	x
CN1C(=O)c2ccc(NC(=S)NC(=O)C(C)(C)C)cc2C1=O	n	n	n	439.0	n	n
CC(C)CC#Cc1cnc2c(c1)C(=O)N([C@@H](C)CO)C[C@@H](C)[C@@H](CN(C)Cc1cncnc1)O2	x	x	n	x	x	x
COc1ccc(C2CC3(CC(C)(C)NC(=S)N3)Oc3cc(O)cc(C)c32)cc1 (stereo not given)	n	n	n	978	n	n
CCc1ccc2nc(-c3cccc(C)c3)nc(SCC(=O)NCC3CCCO3)c2c1 (stereo not given)	n	n	n	404.2	n	n
CN(C)S(=O)(=O)c1ccc(SCC(=O)Nc2cccc(S(=O)(=O)N3CCCC3)c2)nc1	n	x	n	x	x	x
O=C(c1cc(N2C(=O)C3C4CCC(C4)C3C2=O)ccc1Cl)N1CCCCCC1 (stereo not given)	n	n	n	361	n	n
C[C@@H]1CCCCO[C@H](CN(C)C(=O)Cc2ccccc2)[C@H](C)CN([C@@H](C)CO)C(=O)c2cc(NC(=O)Nc3ccccc3)ccc2O1	x	x	n	x	x	x
CCCCCCNc1c(C(=O)OCC)c(=O)[nH]c2ccccc12	n	n	n	777.7	n	n
C=CCOc1ccc(CN(C)CC(=O)Nc2ccc3c(c2)CCC3)cc1	n	n	n	n	n	x
O=C(OCCCN=C1NS(=O)(=O)c2ccccc21)c1cccs1	n	n	n	579	n	n
COC(=O)COc1ccc(S(=O)(=O)Nc2ccc(C(N)=O)cc2)cc1C	n	n	n	n	n	x
COc1ccc(OC)c(Cc2nnc(CCC(=O)NCc3ccsc3)o2)c1	n	n	n	+	n	n
CCOc1cc(S(=O)(=O)NCc2ccc3c(c2)OCO3)c(C)cc1C	n	n	x	700.5	n	n
CSc1nc(-c2ccc(Cl)cc2)nn1C(=O)c1ccccc1	n	n	n	n	n	x
COCc1cn(CC[C@@H]2CC[C@@H](NC(=O)c3ccc(F)cc3)[C@@H](CO)O2)nn1	x	x	n	x	x	x
Cc1cc(C(=O)Nc2ccc3c(c2)C(=O)N(C)[C@H]2CC[C@@H](CC(=O)NC4CCCC4)O[C@H]2CO3)no1	x	x	n	x	x	x
Cc1ccc2c(-c3csc(N)n3)c[nH]c2c1	x	n	x	n	n	x
COc1ccc(Cn2nnnc2CN2CCN(c3ccc(OC)cc3)CC2)cc1	n	n	n	884.6	n	n
CCCC(=O)Oc1c(S(=O)(=O)c2ccc(C)cc2)c(C)nn1C(C)(C)C	n	n	n	635	n	n
CC(C)NC(=O)Nc1ccc2c(c1)CC(=O)N([C@@H](C)CO)C[C@@H](C)[C@H](CN(C)Cc1ccc(Cl)c(Cl)c1)O2	x	x	n	x	x	x
SMILES	aDG glyco up	AI-2 QS mod	ARNT-TACC3 inh	Mot1-301 SUMO	Bfl-1 A1 inh	Yeast Mot1 SUMO
COc1ccc(NC(=O)Nc2ccc3c(c2)CC(=O)N([C@@H](C)CO)C[C@H](C)[C@H](CN(C)Cc2ccncc2)O3)cc1	x	x	n	x	x	x
CC1CCN(C(=O)Cn2cnc3c2c(=O)n(C)c(=O)n3C)c2ccccc2S1 (stereo not given)	n	n	n	761	n	n
COc1ccc(-c2[nH]ncc2CNCCn2cccn2)c(F)c1	n	n	n	+	n	n
Cc1ccc(C(=O)NCC(=O)OCC(=O)c2ccc(C)c([N+](=O)[O-])c2)cc1	n	n	n	n	n	x
CC1(C)CCC(=O)N2CC[C@H]3C[C@H](OC(=O)Nc4ccc(Br)cc4)C[C@@H]1[C@H]32	n	n	n	804.5	n	n
C/C=C/c1ccc2c(c1)O[C@@H](CN(C)C(=O)c1cnccn1)[C@H](C)CN([C@H](C)CO)S2(=O)=O	x	x	n	x	x	x
